This is an account of results in paper PMC12136788.

In all, about 24,000 sequences were measured (“enrichment r”: median about 0.99, highest 2% from about 3.7 on). Only a selection was taken, and the highest values are over-represented in it overall.

The labels stand for the following.
T1: UNK ZnF1-3 (human, UniProt Q9C0B0 31-174)
T1 sequence: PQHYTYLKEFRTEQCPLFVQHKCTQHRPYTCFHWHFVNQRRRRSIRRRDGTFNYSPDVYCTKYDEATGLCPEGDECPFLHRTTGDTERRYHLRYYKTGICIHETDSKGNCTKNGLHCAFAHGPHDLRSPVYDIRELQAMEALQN

B1: 113942580_113943501_80_5pUTR_ENSG00000119927_ENST00000348367|human|control|control (ssRNA)
RNA: GGGAGUUCUACAGUCCGACGAUCAUAAAACUUCAGGACUCAGCUAUCAGUUUCGGGUGCAGAAUGUCCAUACAACAGGGGAGCCGCUGCUGCCCUAGCAGCUCCAGCUUCGGCUGCUGCAGAAGCCCGCACUUCCAGUCCCGGCAACAGAGGAUUGAGCAUCA
B2: chr7:65419240:65419241:+_ENSG00000196715_ENST00000360768|hu_mus|motif|central (ssRNA)
RNA: GGGAGUUCUACAGUCCGACGAUCGCUGGCCAUCAGUCUUCCUUAGGCUGCAGCUGUCGCUUCCAGGCCUCAUUCAAAUAAACGGGUCGUUUGUAAUUGAUGAUGAGGAGGAGGAAGUUCAGCACAUAUGUGGUGACGCAGAUGCAACAGAGGAUUGAGCAUCA
B3: chr11:107358869:107358870:+_ENSMUSG00000020720_ENSMUST00000021063|mus_hu|FALSE|FALSE (ssRNA)
RNA: GGGAGUUCUACAGUCCGACGAUCCUCUGGAAGUUGAUAAUUCCUGCUAAUCUGUCUACUUUAGCAAAGAUGGUCUUGUUAACUACUAGAUUUGAGAGAAAGGCUUCGGACUCAUCAACAGAUAGAUCCAGAAGCUGUGCCAUCCAACAGAGGAUUGAGCAUCA
B4: chr3:55808730:55808731:-_ENSMUSG00000027799_ENSMUST00000029374|mus_mus|FALSE|FALSE (ssRNA)
RNA: GGGAGUUCUACAGUCCGACGAUCUGACGUCGUAUGAAUUCUGAAGUCUUUCUCUUCCAUUAUGCUUGAUGUGCACGUUAACUCUACACUCGCAGUCAUGUGAGCAAGCAACCCAAGAUCAUCACUGACACCAAGAUGUACUUGCAACAGAGGAUUGAGCAUCA
B5: 75313438_75313660_4053_CDS_ENSMUSG00000020850_ENSMUST00000102510|mouse|control|control (ssRNA)
RNA: GGGAGUUCUACAGUCCGACGAUCCUUGGACCACCUGAGGUCAGACUGGGGGAUAAGCACAUGGCCCAUCGAGAGCAUGCCAAGCCCACCCAGCUCCUUAGGGGUGUAGAAUACAACAGGCGGGAACCGGCUAGGCAUCUUGGACAACAGAGGAUUGAGCAUCA
B6: chr6:117881578:117881579:-_ENSG00000047932_ENST00000052569|hu_mus|FALSE|FALSE (ssRNA)
RNA: GGGAGUUCUACAGUCCGACGAUCCUUUAAUGUAGAAUAUGUCAUUUUUAUUUACAGGCUAAUUAAGAAUAUGAAACUCAACUAGAUAUAAUACAAUUAUCAUAAAUCCCCUUAUAUGUAAAUUAAUAUAUUUUUUGUUUUAAACAACAGAGGAUUGAGCAUCA
B7: chr19:46159329:46159330:+_ENSMUSG00000015176_ENSMUST00000165017|mus_hu|FALSE|FALSE (ssRNA)
RNA: GGGAGUUCUACAGUCCGACGAUCGGUCAAGUUGUCAAAAAAUGUCUUUCAACAGUAGAAAAGUUUGCUUUCAAAUUAAAAAACAAAGCACGUAUUGCAAACAUCGUGUAAUGAUAAAAUUACAGAAAAAAAUAUAUUCAGAAUCAACAGAGGAUUGAGCAUCA
B8: chr4:95690885:95690886:+_ENSMUSG00000028572_ENSMUST00000156910|mus_mus|mus_mus_mus_hu_False|78_98 (ssRNA)
RNA: GGGAGUUCUACAGUCCGACGAUCUUUAGAAAAUGUUAAUGUUAAAUCUAAAAUAUUGUAAUUUUAAUAUUUUAUUUUACCAGAAGUCACAGGCAAGCAGACACUACAAGAAUAUAUGAAAAUGAAACUCAACAAUAUAACUGUCAACAGAGGAUUGAGCAUCA
B9: chr19:53454881:53454882:-_ENSMUSG00000025024_ENSMUST00000025997|mus_mus|motif|central (ssRNA)
RNA: GGGAGUUCUACAGUCCGACGAUCGUUUCAUUCUACCAAAGCCAAACAAUGACAACAAUGUAUCUUCCUUACUCAGCAUCGGAGCAAUCAGUUACCUUUAGAAAAAUACAAGGAUAAAAAGGAGAGUGUAAAGUAAAGCCCUGCCAACAGAGGAUUGAGCAUCA
B10: chr19:15271055:15271056:-_ENSG00000074181_ENST00000263388|hu_hu|FALSE|FALSE (ssRNA)
RNA: GGGAGUUCUACAGUCCGACGAUCCAUAUAUAUAUUUUGUAAAAAAUAAUAAUAAUAAGUUUGUUUAAAUGAAUUUGUUUCUAUACAAAAUGUAAAAAAAAAAAGAAAAAUAAAAAUAAUAAUAAUUCAUUCAUGUCAGAGUGUCAACAGAGGAUUGAGCAUCA
B11: chr10:123500321:123500322:-_ENSG00000107669_ENST00000369043|hu_hu|motif|central (ssRNA)
RNA: GGGAGUUCUACAGUCCGACGAUCACGUUAAGAAACUACACACAACAAAUAUUUGCAAAAUGAAUGAAAAAUAGGAUAAAGCGGUUUAAAAGUCAACAUAGUAAUAUUUAUCUAAAUAAUUUUAAUCAAAUGUACAACAUAUUUCAACAGAGGAUUGAGCAUCA
B12: 207631549_207631669_399_CDS_ENSG00000118246_ENST00000403094|human|control|control (ssRNA)
RNA: GGGAGUUCUACAGUCCGACGAUCAAAAAUGAAUGCAUCCUGAAAGAGAUAUCUAAUGAUAUCAGUUGAUUGCAUUCUGUUAUGAAAGUUAUUUAAAAUGUUCCAGUUUGAAUGAACUAUUUUUGGUUUGCAAAGUCCCAAACACAACAGAGGAUUGAGCAUCA
B13: chr4:125586161:125586162:-_ENSG00000151458_ENST00000504087|hu_mus|FALSE|FALSE (ssRNA)
RNA: GGGAGUUCUACAGUCCGACGAUCCACGACGUCCUAAACAGUUGAUUUACAAAAUUUAAAUAUUUGAAUUUCAAAAAUAGCCAUUUAUUAUUAUUUUUUUAUUUGUGGGACCGUUUCUUAUCUUUGUAAUAGAGAAGUCAUUGUCAACAGAGGAUUGAGCAUCA
B14: 186301657_186302230_1024_CDS_ENSG00000090520_ENST00000265028|human|control|control (ssRNA)
RNA: GGGAGUUCUACAGUCCGACGAUCGGAAAUAUGUACCUUGUGACCAUCCAAGUGAGUAAUAUCCAUCUCAAAGCCAACCAGUGACUCAACUAAUGAGAUUGUCACAUUUGUGUACAAAUCAUCUCCUCUCCUUUCAAAUAUUGGCAACAGAGGAUUGAGCAUCA

The target of the assay is T1, UNK ZnF1-3. Kind of assay: nsRBNS (natural sequence RNA bind-n-seq); RBNS binding buffer (assumed for nsRBNS): 25 mM Tris pH 7.5, 150 mM KCl, 3 mM MgCl2, 0.01% Triton X-100, 500 ug/ml BSA, 20 U/ml SUPERase-In, 4 C; UNK is unkempt and MSI1 is Musashi-1; names of the RNAs are library labels; protein concentration not given here; high values mean tight binding.
Regarding B1, the binding signal is 1.22 enrichment R.
In turn, B2 gave a binding signal of 1.01 enrichment R.
The same measure for B3: 3.65 enrichment R; for B4: 0.64 enrichment R; for B5: 0.919 enrichment R.
The figure for B6 is 4.33 enrichment R; for B7 it is 6.25 enrichment R; for B8 it is 3.29 enrichment R.
The figure for B9 is 1.52 enrichment R; for B10 it is 9.9 enrichment R; for B11 it is 6.73 enrichment R.
B12 returned a binding signal of 0.397 enrichment R.
The same measure for B13: 3.35 enrichment R; for B14: 0.986 enrichment R.
